# FLuc modulator: counter-screen for miR-21 project: firefly luciferase inhibitors or activators. AID 588342. purified FLuc, Km substrates, luminescence inhibition. Potency, µM (series often up to 57.5 µM), without a hit: top-dose activity change, negative = inhibition, hits mostly inhibitors. P08659. 360,000 compounds, 6.9% hits;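 also: plate controls were vehicle for no effect and reference inhibitor for full effect; nearly all actives have a fitted effect of over 55% in size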
# Target sequence (P08659 whole entry, looked up): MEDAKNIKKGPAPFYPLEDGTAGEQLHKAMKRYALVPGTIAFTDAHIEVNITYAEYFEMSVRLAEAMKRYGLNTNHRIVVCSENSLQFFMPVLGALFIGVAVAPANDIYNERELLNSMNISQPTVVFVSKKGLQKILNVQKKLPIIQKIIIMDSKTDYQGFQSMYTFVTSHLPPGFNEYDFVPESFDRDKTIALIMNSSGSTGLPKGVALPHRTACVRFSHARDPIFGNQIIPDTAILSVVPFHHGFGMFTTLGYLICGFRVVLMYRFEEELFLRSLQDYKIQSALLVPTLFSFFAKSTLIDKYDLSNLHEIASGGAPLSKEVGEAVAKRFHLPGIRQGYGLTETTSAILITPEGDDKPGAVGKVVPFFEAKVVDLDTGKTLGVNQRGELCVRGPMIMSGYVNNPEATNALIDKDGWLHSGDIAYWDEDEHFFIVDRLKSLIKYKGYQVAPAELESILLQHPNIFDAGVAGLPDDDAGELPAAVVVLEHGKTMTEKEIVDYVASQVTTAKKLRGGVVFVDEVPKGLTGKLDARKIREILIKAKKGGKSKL
#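 Purified P. pyralis luciferase, 10 nM final, with Km-level 10 uM D-luciferin and 10 uM ATP in 50 mM Tris acetate pH 7.5, 10 mM Mg acetate, 0.01% Tween-20, 0.05% BSA; 6-point qHTS titration about 60 µM downward; luminescence read.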
# Rab9 promoter act: activators of Rab9 promoter. Huh7 Rab9 promoter-luciferase reporter, luminescence, 24 h. Potency, µM (series often up to 9.22 µM), for inactives: at the highest dose activation, negative = inhibition, hits mostly activators. 320,000 compounds, 2.8% hits. AID 485297; also: % of control where 0% means no effect; nearly all actives have a fitted effect of over 60% in size
#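 Luminescence read-out: Huh7 cells stably expressing Rab9-luciferase, treated 24 h with compound at 37 °C, then lysed with luciferase reagent for 10 min at ambient before reading.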
# SMN2 splice up: SMN2 splice variant enhancement; HEK293 SMN2-luciferase splicing reporter, luminescence, 30-36 h; AID 1458; 210,000 compounds, 2.8% hits; Potency, µM (doses to about 46.1 µM), inactives show at the top dose activity change, positive = activation, usual class: activators; also: % of control where 0% means no effect; nearly all actives have a fitted effect of over 55% in size
#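 qHTS luciferase splicing reporter: luminescence rises when SMN2 exon 7 is included in transfected HEK293 cells. Compound exposure lasted 30-36 h at 37C, with 4.5 mM final sodium butyrate as control, followed by a ONE-Glo read.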
# ELG1 genotoxic: genotoxicity induction in ELG1-luciferase HEK293T cells | HEK293T ELG1-luciferase reporter, luminescence, 16 h | Potency, µM (highest dose often 46 µM), for the others: top-dose activity change, positive = activation, most hits filed as activators | 330,000 compounds, 1.3% hits; also: % of control where 0% means no effect; nearly all actives have a fitted effect of over 60% in size
#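 ELG1-luciferase HEK293T cells, 2,000/well; compound pinned in; 16 hr, 37 °C, 5% CO2; ONE-Glo, 30 min RT; luminescence on CCD imager.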
# NPC1 prom act: activates the NPC1 promoter; AID 485313; Potency, µM (highest dose often 9.22 µM), without a hit: at the top dose activation, actives largely listed as activators; Huh7 NPC1 promoter luciferase reporter, 24 h; 320,000 compounds, 2.4% hits; also: % of control where 0% means no effect; nearly all actives have a fitted effect of over 60% in size
#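 Huh7 cells stably carrying NPC1 promoter–luciferase, plated in Opti-MEM with 10% FBS for 2 h, were exposed to compound in DMSO for 24 h at 37 °C; luciferase reagent was added for 10 min and luminescence read.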
# KinaseGlo FLuc: Kinase-Glo luciferase inhibition (counter-screen); Potency, µM (highest dose often 38.3 µM), for inactives: at the top dose activity change, negative = inhibition, usual class: inhibitors; 200,000 compounds, 0.28% hits; Q27757; Kinase-Glo luciferase, ATP luminescence, 8 min; also: % is scaled to controls: 0 for no effect and ±100 for the full control effect; nearly all actives have a fitted effect of over 60% in size
#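 Compound is pinned into ATP-containing buffer (10 uM ATP, imidazole pH 7.2, 7 mM MgCl2). Kinase-Glo luciferase reagent is then added. Light output is recorded following an 8-min room-temperature incubation.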
# * marks the source's active call; other numbers are inactive results; ? = inconclusive; . = no result shown; [ ] = another dose, or the depositor's remark. The list is not random: actives were taken first. Their share in the collection is about 7.5%. Calls follow the shape of the dose curve; as a rule, active = well fitted curve in the direction sought with a large enough effect; inconclusive = small, poorly fitted or top-dose-only effect, or another doubt; inactive = no such curve, though single readings can be large; an effect the other way counts as inactive or inconclusive. Potency is read from the fitted curve at half-maximal effect.
SMILES,FLuc modulator,Rab9 promoter act,SMN2 splice up,ELG1 genotoxic,NPC1 prom act,KinaseGlo FLuc
COc1cccc(-c2n[nH]c3c2C(c2ccccn2)N(C)C3=O)c1 (stereo unspecified),-7%,.,8%,.,.,.
Cc1ccc(NC(=O)c2cc(NC(=O)c3ccco3)ccc2N2CCOCC2)cc1Cl,5%,0%,-4%,8%,-10%,0%
CC(C)(C)C(=O)Nc1ccc(-c2cnco2)cc1,17µM*,18%,.,14%,21%,.
CCOC(=O)c1c(C)n(OCc2ccccc2)c2ccc3c(no[n+]3[O-])c12,1%,-5%,0%,4%,-2%,-1%
O=c1c2ccccc2sn1-c1cc(S(=O)(=O)N2CCOCC2)ccc1N1CCOCC1,4.8µM*,11%,4%,-3%,1%,-12%
Cc1ccc2nc(-c3ccccn3)[nH]c2c1,1.3µM*,0.35µM*,.,?,?,.
Cc1nnc(SC(C)C)n(N)c1=O,-1%,10%,3%,-17%,-17%,-2%
CCCCSCCCNC(=O)CN1C(=O)COc2ccc(S(=O)(=O)N3CCCC3)cc21,3%,.,-6%,.,.,.
O=C(COc1ccccc1)NC(=S)N1CCc2ccccc21,?,17%,?,3%,12%,-3%
O=C(CC1N=C2c3ccccc3N=C(SCc3cccc(F)c3)N2C1=O)NCc1cccs1 (stereo unspecified),-15%,.,.,.,.,.
O=C(O)c1cccnc1SCc1cccc(Br)c1,?,1%,.,2%,-6%,.
O=C1NC(=Nc2ccccc2)S/C1=C/c1cccnc1,?,3%,-14%,14%,-4%,-1%
Cc1cccc(Nc2nnc(SCC(=O)Nc3cccc(S(=O)(=O)N4CCCCC4)c3)s2)c1,2.7µM*,4%,0%[1.84 µM],13%,14%,-2%
COc1cc(/C=C(\C#N)c2nc3ccc(C)cc3[nH]2)ccc1OC(C)C,-17%,.,-7%,.,.,.
Nc1nc(-c2cccnc2)nc2sc3c(c12)CCCC3,1.1µM*,3.2µM*,11µM*,7.3µM*,2µM*,-6%
O=C1C(=O)N(CCN2CCOCC2)C(c2ccccn2)/C1=C(/O)c1ccc(F)cc1 (stereo unspecified),-2%,-5%,1%,3%,5%,1%
CCOC(=O)/C(N=Nc1ccc2c(c1)OCO2)=C(\C)O,13µM*,2.5µM*,11µM*,?,4µM*,-10%
CCc1ccc(Nc2ncc3c(n2)CC(C)(C)CC3=O)cc1,15µM*,2.5µM*,.,?,3.2µM*,.
Cc1c(C(=O)N2CCN(C(=O)c3ccccc3)CC2)oc2ccc(F)cc12,5%,2%,.,-1%,-6%,.
Cc1ccc(NC(=O)Nc2ccc(Cl)cn2)cc1,?,4µM*,11µM*,?,13%,-1%
CC1CCCC(C)N1C(=O)CSc1ccc(-c2ccc3c(c2)OCCO3)nn1 (stereo unspecified),13µM*,13%,.,-10%,-4%,.
COc1ccccc1CCNC(=O)C(=O)c1cn(CC(=O)N2CCCC2)c2ccccc12,11µM*,26%,.,2%,23%,.
CCN(CC)c1ncnc2c1[nH]c1ccccc12,-19%,-11%,-67%,-7%,0%,-3%
O=C(NC(=S)N(CCO)Cc1ccccc1)c1ccc(F)cc1Cl,-1%,0%[1.84 µM],.,2%,-1%,.
CCOC(=O)c1ccc(NC(=O)CCc2nc3cccnc3n2Cc2cccs2)cc1,-6%,.,2%,.,.,.
SMILES,FLuc modulator,Rab9 promoter act,SMN2 splice up,ELG1 genotoxic,NPC1 prom act,KinaseGlo FLuc
CSc1ncc(C(=O)N2CCN(c3cc(C)ccc3C)CC2)c(C)n1,-7%,.,.,.,.,.
CCN(CC)S(=O)(=O)c1ccc(NC2=NS(=O)(=O)c3ccccc32)cc1,-1%,0%,9%,2%,-2%,4%
CC1=C(C(=O)Nc2ccccc2)C(c2cccnc2)n2nc(SCc3ccccc3Cl)nc2N1 (stereo unspecified),-1%,.,1%,.,.,.
COc1ccc(OCC(=O)Nc2ccc(-c3nc4cc(C)c(C)cc4o3)cc2)cc1,.,.,0.56µM*,.,.,.
CCCCNC(=O)/C=C/c1cccs1,?,18%,11%,14%,10%,-2%
COc1ccc(/C=C2\CCC(C3CCCC3)C2=O)c(OC)c1 (stereo unspecified),21µM*,13%,.,8%,25%,.
O=C(Nc1ccc2[nH]ncc2c1)c1ccccc1Cl,9.5µM*,3.5µM*,.,?,4µM*,.
CC(O/N=C(\N)c1ccccc1)C(=O)Nc1cccc(C(F)(F)F)c1 (stereo unspecified),.,.,.,-3%,.,.
O=C(Nc1ccccn1)c1ccc(S(=O)(=O)N2CCCC2)cc1,?,20%,.,13%,15%,.
CCCn1c(C)cc(C(=O)Cn2nnc3ccccc3c2=O)c1C,4.3µM*,0.89µM*,13µM*,?,1µM*,0%
CCCCOc1ncnc2c1[nH]c1ccc(C)cc12,1.1µM*,?,.,?,?,.
Cc1ccc(S(=O)(=O)NC(CC(C)C)C(=O)NCC(c2ccco2)N2CCCCC2)cc1 (stereo unspecified),19µM*,1%,.,?,0%,.
O=C(c1cccs1)c1coc2ccc(O)c(CN3CCOCC3)c12,1%,4%,7%,0%,-3%,13%
Cc1[nH]c2ccccc2c1C(=O)COC(=O)C1CCC1,15µM*,1%,.,0%,-2%,.
Nc1c(C(=O)Nc2ccc3c(c2)OCCO3)nnn1Cc1ccccc1Cl,?,2.2µM*,.,17%,2.8µM*,.
Cc1nc2ccccn2c1C(=O)N/N=C/c1cc(C)n(-c2ccc(Cl)cc2)c1C,21µM*,0%,-63%,-3%,-4%,-2%
Clc1ccc(-c2ccc(C=Nc3ccc(N4CCOCC4)cc3)o2)cc1,4.8µM*,1%,-33%,0%,2%,-4%
CCOC(=O)CSc1nnc(-c2ccccc2)c(-c2ccccc2)n1,-3%,-1%,.,-2%,-4%,.
COc1ccc(-c2nc3c(-c4ccccc4)cnn3cc2C)cc1F,-16%,21%,.,7%,11%,5%
Cc1cc2cc(NC(=O)c3ccco3)ccc2[nH]1,15µM*,?,27%,14%,?,-8%
c1ccc(-c2cc(-c3ccc(N4CCOCC4)cc3)nc3ccccc23)cc1,15µM*,-1%,-7%,9%,1%,3%
CC(=O)Nc1cccc(-c2nc3ccc(NC(C)=O)cc3[nH]2)c1,15µM*,-4%,-16%,1%,4%,-21%
Cc1cc2nc(C)c(Cl)c(=O)n2[nH]1,-18%,-2%,20%,4%,7%,-1%
Brc1ccc(-c2cn3c(n2)CCc2ccc4cccnc4c2-3)cc1,13µM*,4%,-14%,-5%,13%,-1%
COc1ccc(-c2ccc(-c3nnn(CC(C)=O)n3)cc2)cc1,?,1.6µM*,?,7%,2.5µM*,-1%

# Screens as filed in PubChem.
